ATXN viability: cell viability loss in ATXN counter-screen. Potency, µM (doses to about 56.7 µM), actives largely listed as cytotoxic. S2 cells (HEK-293 line with an ATXN2-luciferase reporter) viability, CellTiter-Fluor protease fluorescence, 24 h. 400,000 compounds, 0.49% hits. AID 651635; further: nearly all actives have a fitted effect of over 40% in size
KB-V1 MDR tox: KB-V1 MDR subline cytotoxicity. KB-V1 MDR cells viability, CellTiter-Glo, 72 h. Potency, µM (titrated, usually from 46.1 µM), actives largely listed as cytotoxic. 400,000 compounds, 3.4% hits; further: on the % scale 0 is the no-effect control and ±100 the full control effect; nearly all actives have a fitted effect of over 60% in size
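Luminescent ATP read-out (CellTiter-Glo, 10 min) measures survival of drug-selected KB-V1 MDR cells after 72 h, 37 degrees C compound exposure. Medium: phenol-red-free DMEM, 10% FBS. Values from fitted concentration-response curves.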
KB-3-1 cytotox: KB-3-1 parental cell cytotoxicity | KB-3-1 viability, CellTiter-Glo ATP luminescence, 72 h | Potency, µM (top dose mostly 46.1 µM), actives largely listed as cytotoxic | 400,000 compounds, 1.4% hits | AID 1347075; further: on the % scale 0 is the no-effect control and ±100 the full control effect; nearly all actives have a fitted effect of over 60% in size
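72 h, 37 °C compound treatment of KB-3-1 parental cells; CellTiter-Glo added, 10 min, luminescence read. Data corrected against DMSO-only plates and normalized before curve fitting.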
HT1080NT lethal: kills 2HG-producing HT-1080-NT fibrosarcoma cells; HT-1080-NT fibrosarcoma viability, CellTiter-Glo ATP luminescence, 48 h; Potency, µM (series often up to 46.1 µM), without a hit: top-dose activity, negative = less viability, actives largely listed as cytotoxic; 360,000 compounds, 1.6% hits;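 further: NT is the 2HG producing partner of a matched IDH1 knockdown line; 0% = DMSO-treated cells and -100% = media-only wells without cells; nearly all actives have a fitted effect of over 55% in size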
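750 cells/well, RPMI + 5% FBS; 2 h settle, compound pin-transfer, 48 h at 37 degrees C. CellTiter-Glo 10 min RT, luminescence. Normalized to DMSO and media-only wells.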
ATXN2 expr inh: reduces ATXN2 reporter expression in HEK-293 cells; HEK-293 ATXN2-luciferase reporter, luminescence, 24 h; Potency, µM (top dose mostly 57 µM), without a hit: at the top dose activity change, negative = inhibition, usual class: inhibitors; 360,000 compounds, 0.72% hits; AID 1745845; further: on the % scale 0 is the no-effect control and ±100 the full control effect; nearly all actives have a fitted effect of over 55% in size
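qHTS (up to 57 uM final) was run with 24 h compound exposure of reporter cells at 37 °C. Each well was multiplexed: SteadyGlo luminescence measured ATXN2-luciferase expression after a fluorogenic Gly-Phe-AFC viability readout (25 uM final).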
HT1080 IDH1KD tx: kills HT-1080 cells with IDH1 knockdown; Potency, µM (series often up to 46.1 µM), without a hit: at the top dose activity, negative = toxicity, usual class: cytotoxic; HT-1080 IDH1 knockdown viability, ATP luminescence, 48 h; 360,000 compounds, 2% hits;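 further: 0% = DMSO wells and -100% = cell-free medium wells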
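HT-1080-IDH1KD cells (IDH1 knocked down), 750/well in RPMI with 5% FBS, treated with compound 48 h at 37 degrees C. Viability by CellTiter-Glo luminescence, normalised to DMSO and no-cell wells; concentration-response curves classed.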
The depositor's hits bear a star; i = inactive; ? = inconclusive; . = no result shown; ! = not active in a repeat. Compounds with a hit are over-represented: about 6.2% of the library has one in this group of screens. The call rests on the fitted dose curve; in most records, active means well fitted curve in the direction sought with a large enough effect; inconclusive means small, poorly fitted or top-dose-only effect, or another doubt; inactive means no such curve, though single readings can be large; an effect the other way counts as inactive or inconclusive. Potency means the concentration at half of the fitted maximal effect.

SMILES | ATXN viability | KB-V1 MDR tox | KB-3-1 cytotox | HT1080NT lethal | ATXN2 expr inh | HT1080 IDH1KD tx
COc1cccc(CN2C(=O)CN(C3CCCCC3)C(=O)C2c2ccc(OC)c(OC)c2)c1 (centres undefined) | i | i | i | . | 5% | .
CCCCCCCC[n+]1cccc(C(=O)N(CC)CC)c1 | i | i | i | 5% | . | -5%
CCCCCCNc1ccc(/C=C/c2ccnc3ccccc23)cc1 | . | ? | i | . | . | .
CCOC(=O)c1[nH]c(C)c(CCC(=O)Nc2c(C)cc(C)cc2C)c1C | i | i | i | . | 4% | .
COc1cc(OC)c(/C=C/c2cc3ccccc3c[n+]2C)c(OC)c1 | . | i | 0.92µM* | . | . | .
COc1ccc(-c2nc3c(C#N)c[nH]n3c2NC2CCCC2)c(OC)c1 | i | i | i | . | 7% | .
NC(Cc1ccc(C(F)(F)F)cc1)c1csc(NC(=O)Nc2ccccc2Cc2ccccc2)n1 (centres undefined) | . | ? | ? | 8.2µM* | ? | 23µM*
O=c1c2cnn(-c3ccccc3)c2nc(-c2cccs2)n1-c1ccc(Cl)cc1 | i | i | i | 2% | 5% | 4%
COc1ccccc1NC(=O)N(CCN1CCOCC1)Cc1cc2cc(C)cc(C)c2[nH]c1=O | i | i | i | -4% | -32% | -11%
Cc1cc(C)nc(-n2nc(C)c3c2N(Cc2ccccc2F)C(=O)CC3c2ccc(Cl)cc2)n1 (centres undefined) | i | i | i | . | -9% | .
Cc1c(C(=O)NC(=S)Nc2ccccc2N2CCCC2)cccc1[N+](=O)[O-] | i | 13µM* | i | -2% | 5% | -5%
C=CC(=O)Nc1cccc(Oc2cc(Cl)nc3[nH]ccc23)c1 | 18µM* | 18µM* | ? | ? | ? | ?
COc1ccc(-c2nc3ccccc3s2)cc1NC(=O)c1cccc([N+](=O)[O-])c1C | i | i | i | . | 107% | .
Cc1cc(C)c2nc(C)cc(N/N=C/c3ccc(O)cc3)c2c1 | ? | ? | ? | 5.2µM* | ? | 5.8µM*
Cn1c(Cc2ccccc2)nnc1SCC(=O)N1CCCCC1 | i | i | i | -2% | -21% | 9%
O=C(O)C1CCN(c2ncc(-c3ccc4c(c3)OCCCO4)s2)CC1 | . | i | i | . | . | .
COc1ccc(NC(=O)CSc2nc(C)cs2)c([N+](=O)[O-])c1 | ? | 23µM* | i | -2% | 21% | 3%
COc1cccc(NC(=O)c2cccc(C(=O)Nc3cccc(OC)c3)n2)c1 | i | i | i | -2% | 2% | 1%
Cc1ccc(NC(=S)NCc2ccccc2)cc1S(=O)(=O)N1CCCCC1 | ? | 13µM* | ? | -10% | . | -8%
Fc1ccccc1-c1nc(NCc2ccco2)c2ccccc2n1 | i | i | i | -10% | . | -9%
CN1CCC(NC(=O)c2cc(-c3cccc(Br)c3)nc3ccccc23)CC1 | ? | i | ? | 21µM* | ? | 21µM*
CN(C)c1cc(F)c(C=O)cc1F | . | i | i | . | . | .
CC(=O)N1CCN(C(=O)c2cc(C)nc3ccccc23)CC1 | i | i | i | -3% | . | -3%
Cc1cccc(Cn2c(SCc3ccc(C(=O)NCCc4ccccc4)cc3)nc3cccnc32)c1 | ? | 18µM* | ? | . | -5% | .
O=C(Nc1ccc(N2CCN(C(=O)c3cccs3)CC2)cc1)c1cccc(F)c1 | i | ? | 18µM* | -29% | -33% | ?
SMILES | ATXN viability | KB-V1 MDR tox | KB-3-1 cytotox | HT1080NT lethal | ATXN2 expr inh | HT1080 IDH1KD tx
Cc1c(Cl)cccc1N/C(SCC(=O)N1CCCCCC1)=C(/C#N)c1nc2ccccc2s1 | . | 15µM* | 21µM* | 1% | ? | -26%
COc1ccc(/C=N/NC(=S)Nc2cc(S(=O)(=O)N3CCOCC3)ccc2N2CCOCC2)cc1O | i | ? | ? | 21µM* | -18% | 16µM*
Cc1cc(C)n(C(C)CC(=O)NCc2ccc(Cl)cc2)n1 (centres undefined) | i | i | i | . | -2% | .
Cc1nc(SC2CC(=O)N(c3ccccc3)C2=O)nc2c1CCCC2 (centres undefined) | i | ? | i | ? | 6% | 11µM*
O=C(CSc1nnc(-c2cccs2)n1-c1cccc(Cl)c1)c1cccc2c1OCCO2 | i | 8.2µM* | i | 16% | -3% | 7%
COC(=O)c1cccc(NC(=O)C23CC4CC(C2)CC(n2cncn2)(C4)C3)c1 | i | 21µM* | i | -2% | 7% | -1%
COc1ccc(C(=O)N2CCN(S(=O)(=O)c3ccc(F)cc3)CC2)cc1OC | ? | ? | i | 4% | . | 1%
COc1ccc(NC(=O)c2c(NCc3ccc(C)o3)sc3c2CCCCC3)c(OC)c1 | ? | i | i | . | -29% | .
Cc1ccc(C)c(OCC(O)CN2CCC(CN3C(=O)c4cccc5cccc(c45)C3=O)CC2)c1 (centres undefined) | . | 2.6µM* | 18µM* | 0% | 28µM* | 0%
CCC(=O)N(CCC1(C(C)C)CCOC(C)(C)C1)Cc1ccco1 (centres undefined) | i | i | i | 6% | -1% | 5%
COc1ccccc1C(=O)N[C@@H]1c2ccccc2C2(CCN(Cc3c(O)cccc3OC)CC2)[C@H]1O | i | . | . | . | . | .
CCSc1nnc(NC(=O)NC(CC)(C(F)(F)F)C(F)(F)F)s1 | ? | i | ? | 18µM* | ? | ?
COc1ccc(OC)c(NC(=O)c2cc3c(=O)oc4ccccc4c3s2)c1 | i | ? | i | . | 9% | .
C=CCN(c1ccc(C(=O)Nc2ccc(C)c(C)c2)cc1)S(C)(=O)=O | i | 21µM* | i | -1% | 23% | -4%
Cc1ccc(C(=O)C[n+]2cccc3cccc(O)c32)cc1 | . | i | i | . | . | .
O=C(Cc1ccccc1)Nc1ccc(NC(=O)c2cccs2)c(Cl)c1 | ? | 21µM* | i | 13% | 9% | 13%
Cc1nn(Cc2ccc(Cl)cc2)c(C)c1NC(=O)Cn1nc([N+](=O)[O-])c(Cl)c1C | i | i | ? | ? | 6% | -25%
COc1cccc(N2C(=O)CSC23C(=O)N(Cc2ccccc2F)c2ccccc23)c1 (centres undefined) | i | ? | i | . | -20% | .
Cc1nc(N2CCCC2)ncc1C(=O)N1CCN(c2ccccc2F)CC1 | i | i | i | . | 4% | .
CC(=NCc1cccc(Cl)c1)c1nc(-c2ccco2)oc1O | i | i | 5.8µM* | 1% | 2% | -5%
Cc1cc(C)c(C)c(OCCOCCNCc2ccccc2)c1 | i | 15µM* | i | -17% | -24% | -10%

Assay outcomes: PubChem, National Center for Advancing Translational Sciences (NCATS)
